Inhibition data for 64 compounds are collected here from PubChem BioAssay AID493033 (ICCB-Longwood Screening Facility, Harvard Medical School, 2011).

The structures appear in SMILES notation. Screen size: about 100,000 compounds; about 930 (0.93%) were called active. What follows is part of a selection rich in actives, with near analogues and random picks from the rest. A number with no mark means an inactive call. Rule as the data show it: active = inhibition mostly above about 56% (no sharp cut-off); inactive = mostly below about 77%.

For this assay, the target named is Salicylate synthase (Mycobacterium tuberculosis (strain CDC 1551 / Oshkosh)) (UniProt P9WFX0). Description: MbtI salicylate synthase inhibitors, primary screen, biochemical, fluorescence intensity (AID 493033). The settings on record: purified MbtI enzyme, fluorescence intensity read-out, active compounds read high, concentration not given here.
Chain of Salicylate synthase (Mycobacterium tuberculosis (strain CDC 1551 / Oshkosh)) (P9WFX0 whole entry, looked up): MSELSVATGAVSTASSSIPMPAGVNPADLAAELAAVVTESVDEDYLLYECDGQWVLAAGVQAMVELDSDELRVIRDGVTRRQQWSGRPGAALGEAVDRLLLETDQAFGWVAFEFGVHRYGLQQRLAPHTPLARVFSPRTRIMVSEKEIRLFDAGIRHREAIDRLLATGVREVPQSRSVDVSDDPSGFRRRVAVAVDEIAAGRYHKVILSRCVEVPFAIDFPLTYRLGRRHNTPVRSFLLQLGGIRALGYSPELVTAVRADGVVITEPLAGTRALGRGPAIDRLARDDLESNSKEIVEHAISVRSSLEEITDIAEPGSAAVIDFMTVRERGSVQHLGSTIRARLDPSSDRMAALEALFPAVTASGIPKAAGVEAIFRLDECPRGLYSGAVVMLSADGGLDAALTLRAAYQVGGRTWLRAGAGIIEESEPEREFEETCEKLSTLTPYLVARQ
For `Cc1cc(C)nc(NNC(=S)Nc2ccc(S(=O)(=O)N3CCOCC3)cc2)n1`, the inhibition is 54.5%.

For the compound `CC(C)c1n[nH]c(=S)n1N`, the inhibition was 96.5% (active).

As to `COc1ccc(C#N)cc1`, the inhibition was -8.8%.

Take `N/C(COc1ccccc1)=N\O`: the inhibition was -4.9%.

In the case of `Cc1ccc(NC(=O)CN2C(=O)OC(C)(C)C2(C)O)cc1` (centres undefined), the inhibition was -10%.

Take `Cc1csc(/C(C#N)=N/OC(=O)c2ccco2)n1`: the inhibition was 6.4%.

Consider `CCOC(=O)c1cc(S(=O)(=O)NC2CCCc3ccccc32)cn1C` (centres undefined), for which the inhibition is -4.15%.

Regarding `O=c1ccc(-c2ccc(S(=O)(=O)Nc3ccccc3)o2)n[nH]1`, the inhibition was 1.95%.

With `CCOc1cccc2sc(NC(C)=O)nc12`, the inhibition is 17.4%.

With `COc1ccccc1Nc1nc2c(S(=O)(=O)c3c(C)cc(C)cc3C)nnn2c2ccccc12`, the inhibition was 3.35%.

Consider `CCc1ccc(N/N=C(\C#N)C(=O)N2CCN(C)CC2)cc1`, for which the inhibition was 6%.

`O=C1CN(C(=O)C2COc3ccccc3O2)c2ccccc2N1` (centres undefined): the inhibition is -23.2%.

Consider `O=C(CSc1nnc2n1CCCCC2)N(Cc1cccs1)c1ccc2c(c1)OCCO2`, for which the inhibition was -10.9%.

Take `O=C(COC(=O)/C=C/c1cccs1)Nc1ncc(Br)s1`: the inhibition was 0.8%.

Take `O=C(NCCC1=CCCCC1)Nc1ccc(Cl)cc1`: the inhibition was -5%.

Consider `CCCCN=Cc1c(O)n(-c2ccc(Cl)cc2)c(=O)[nH]c1=O`, for which the inhibition is 21.5%.

For `COC(=O)c1ccc(C(=O)Nc2cc(Cl)ccc2Cl)cc1N`, the inhibition is -179%.

In the case of `COc1cccc(C(=O)Nc2ccc(N3CCCC3)cc2)c1`, the inhibition is -7%.

Consider `CCOC(=O)CSc1cc(C)nc(SCC(=O)OCC)n1`, for which the inhibition was 7.15%.

For the compound `NCCc1ccc(Cl)cc1`, the inhibition is -11.3%.

For `O=C(c1ccco1)N1CCN(C(=O)c2cnn(-c3ccccc3)c2-n2cccc2)CC1`, the inhibition is -6.6%.

`O=C(CCC(=O)N1CCCCc2ccccc21)NC1CCCC1`: the inhibition is -4.6%.

For `COC(=O)c1ccc(CSCC(=O)Nc2ccc(C)c(C)c2)o1`, the inhibition is -3.9%.

As for `C/C(=N/NC(=O)CCc1ccccc1)C1CC1`, the inhibition was -4.85%.

For the compound `CCCc1cc(=O)[nH]c(SCc2ccc(C#N)cc2)n1`, the inhibition is -3.9%.

`Cc1occc1-c1nnc2sc(Cc3cccc4ccccc34)nn12`: the inhibition was 79.1%.

On to `CC(=O)Oc1ccc(N(C(C)=O)S(=O)(=O)c2ccc(Cl)cc2)cc1`, for which the inhibition is -0.9%.

With `CC(=O)OC1=C(Sc2ccc(Cl)cc2)C(=O)CCC1`, the inhibition is 59.8% (active).

With `COc1cc(NS(=O)(=O)c2cc(C)c(Cl)cc2C)c(C(=O)O)cc1OC`, the inhibition is -26.2%.

Take `COC(=O)c1ccc(N)cc1`: the inhibition was 16.6%.

Regarding `O=C(CNCc1ccc2c(c1)OCO2)NCc1ccc2c(c1)OCO2`, the inhibition is 7.9%.

As for `Nn1c(SCC(=O)Nc2ccc(S(=O)(=O)N3CCCC3)cc2)nnc1-c1ccccc1`, the inhibition was 87.7% (active).

`O=C(O)CCCN1C(=O)c2ccccc2Sc2ncccc21`: the inhibition was 4.25%.

Turning to `NCCCN1Cc2ccccc2C1`, the inhibition is 1.3%.

Take `Nc1nnc(SCc2ccccc2)s1`: the inhibition is 38.8%.

For `Cc1cc2ncn(-c3ccc(S(=O)(=O)N4CCCC4)cn3)c2cc1C`, the inhibition is 35.2%.

Turning to `Fc1ccc(NC(=S)N2CCN=C2Nc2ccc(F)cc2)cc1`, the inhibition was 72.3% (active).

Consider `Cc1cc(C)nc(SCc2nnc(SCC(=O)N3c4ccccc4Sc4ccc(Cl)cc43)o2)n1`, for which the inhibition is -20.7%.

As to `Cn1cccc1/C=C1\C(=O)NC(=S)N(c2ccccc2)C1=O`, the inhibition was 18.1%.

In the case of `O=C(CSc1ccc(Cl)cc1)N1CCc2ccccc21`, the inhibition was -9.4%.

As for `O=C(Nc1cccc(Br)c1)C1CC(=O)N(C2CCCC2)C1` (centres undefined), the inhibition is -4.55%.

Turning to `CC1CC(=O)Nc2ccccc2N1C(=O)CSc1ccccn1` (centres undefined), the inhibition is -3.2%.

On to `Oc1ccc(CNc2ccccc2O)cc1`, for which the inhibition was 92% (active).

With `CC(C(=O)N1CCOCC1)C1SC(=O)NC1=O` (centres undefined), the inhibition is -3.8%.

Turning to `COc1cccc(CN(C)C(=O)/C=C/c2ccco2)c1OC`, the inhibition was 9.5%.

With `Oc1c(C(Nc2ccccn2)c2cccnc2)ccc2cccnc12` (centres undefined), the inhibition is 28.4%.

For `CCSc1nnc(SCC(=O)N2CC(=O)Nc3ccccc32)s1`, the inhibition is 12.2%.

In the case of `NS(=O)(=O)c1ccc(CCNC(=O)CN2CC(=O)Nc3ccccc32)cc1`, the inhibition was 14.2%.

Regarding `CCOC(=O)CSc1ccccn1`, the inhibition was 81.9% (active).

Regarding `N#CSc1ccc(N2CCCCC2)cc1`, the inhibition is 21.2%.

`CC(OC(=O)c1ccccc1NS(=O)(=O)c1ccc2[nH]c(=O)[nH]c2c1)C(=O)N1CCCCC1` (centres undefined): the inhibition is -42.9%.

As for `S=c1ccc2ccccc2[nH]1`, the inhibition was 82.2% (active).

`Cc1ccc(C(=O)CN(C)C2CCCCC2)cc1`: the inhibition is 12.6%.

For `CCOC(=O)c1c(N)sc2c1CC(C)(C)OC2`, the inhibition was 64.8%.

On to `COc1ccc(-c2nnc(SCC(=O)NC3CCCc4ccccc43)o2)cc1OC` (centres undefined), for which the inhibition is -3.65%.

On to `C=C(C)CNC(=S)NN`, for which the inhibition was 98.5% (active).

In the case of `CCCCS(=O)(=O)N(O)c1ccc(Cl)cc1`, the inhibition is 84.8% (active).

Consider `Cc1cc(N2CCN(c3ccccc3)CC2)n2c(nc3ccccc32)c1C#N`, for which the inhibition was 4.55%.

In the case of `COc1cc2c(cc1OC)C(c1cc3cc4c(cc3[nH]c1=O)OCO4)N(C(=O)C1CCC1)CC2` (centres undefined), the inhibition was 87.5%.

As to `Cc1ccc(NC(=S)Nc2ccc(C)cc2)cc1`, the inhibition is 56.7% (active).

For the compound `O=C(/C=C\c1cn(-c2ccccc2)nc1-c1cccs1)N1CCOCC1`, the inhibition was -50.8%.

Regarding `O=C(C1=Cc2sc3c(c2CS1)CCCC3)N1CCCC1`, the inhibition was 98.8% (active).

Regarding `CSc1cc(-c2ccc(F)cc2)nn1S(=O)(=O)c1cccc(C(F)(F)F)c1`, the inhibition is -4.6%.

As for `Cc1ccccc1NC(=O)NC(=O)CC#N`, the inhibition is -2.55%.
